# Publication PMC4336329 (PLoS ONE, 2015)
# Hit rate of the full screen: of about 310,000 compounds, about 2,200 (0.71%) showed an effect of 50% or more. Effects have a minus sign here. For the sample, strong results were picked, then their nearest neighbours and some compounds at random.
# Molecular target: human ether-à-go-go-related gene (hERG) potassium channel (human, UniProt Q12809)
# Assay: primary screen, population patch clamp on CHO cells stably expressing hERG; higher = less effect of the substance
# Sequence of human ether-à-go-go-related gene (hERG) potassium channel (Q12809 whole entry, looked up): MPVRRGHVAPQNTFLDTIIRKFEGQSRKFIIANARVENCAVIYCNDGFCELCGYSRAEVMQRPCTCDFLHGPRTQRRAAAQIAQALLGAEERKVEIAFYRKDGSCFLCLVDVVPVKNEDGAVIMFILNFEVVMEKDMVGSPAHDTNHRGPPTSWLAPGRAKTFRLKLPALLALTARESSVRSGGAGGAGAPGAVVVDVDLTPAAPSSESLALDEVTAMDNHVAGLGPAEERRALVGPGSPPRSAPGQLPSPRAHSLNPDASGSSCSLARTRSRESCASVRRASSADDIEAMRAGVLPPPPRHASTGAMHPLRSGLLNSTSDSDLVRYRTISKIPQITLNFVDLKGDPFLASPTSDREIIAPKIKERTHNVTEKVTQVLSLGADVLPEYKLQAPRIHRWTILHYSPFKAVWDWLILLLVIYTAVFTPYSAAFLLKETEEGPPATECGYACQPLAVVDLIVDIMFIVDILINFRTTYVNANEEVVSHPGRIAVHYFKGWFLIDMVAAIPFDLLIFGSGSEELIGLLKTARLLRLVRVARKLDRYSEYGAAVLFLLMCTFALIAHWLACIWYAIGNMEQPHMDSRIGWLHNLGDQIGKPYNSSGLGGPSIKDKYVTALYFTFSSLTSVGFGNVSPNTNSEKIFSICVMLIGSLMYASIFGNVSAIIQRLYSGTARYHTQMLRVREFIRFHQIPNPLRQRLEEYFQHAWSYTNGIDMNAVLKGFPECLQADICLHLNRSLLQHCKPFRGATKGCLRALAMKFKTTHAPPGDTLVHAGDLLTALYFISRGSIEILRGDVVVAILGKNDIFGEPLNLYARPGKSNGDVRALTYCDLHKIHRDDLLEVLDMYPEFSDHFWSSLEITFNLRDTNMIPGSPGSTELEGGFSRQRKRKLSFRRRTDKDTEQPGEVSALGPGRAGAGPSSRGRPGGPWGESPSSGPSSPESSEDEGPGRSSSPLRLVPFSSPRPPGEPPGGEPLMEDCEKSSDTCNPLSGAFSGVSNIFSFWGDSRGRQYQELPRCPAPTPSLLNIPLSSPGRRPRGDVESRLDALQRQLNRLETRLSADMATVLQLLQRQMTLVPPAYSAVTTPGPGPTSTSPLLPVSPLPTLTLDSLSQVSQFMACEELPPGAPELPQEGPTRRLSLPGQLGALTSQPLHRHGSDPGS
row,Structure (SMILES),"hERG current change (%, negative = inhibition) at 1uM"
1,CCOC(=O)N1CCC(N2CCCC(C(=O)c3cc(F)ccc3OC)C2)CC1 (centres unmarked),-52.2%
2,O=C(CNCc1cccc2ccccc12)Nc1ccccc1[N+](=O)[O-],1.68%
3,COc1cccc(CCNC(=O)c2ccc(OC)c(OC3CCN(C(C)C)CC3)c2)c1,-2.35%
4,COC(=O)CSC(C(=O)Nc1ccc(C)c(C)c1)c1ccccc1 (centres unmarked),-4.33%
5,CCCn1c(N)c(C(=O)CN(C)CC(=O)Nc2cccc(F)c2)c(=O)[nH]c1=O,-73.1%
6,O=[N+]([O-])c1cc(C(F)(F)F)cc([N+](=O)[O-])c1NN=C1CCCCC1,9.66%
7,CCC(=O)N(CC)c1nc(-c2cc(OC)ccc2OC)cs1,12.9%
8,COc1ccccc1N1CCN(Cc2ccccc2)CC1.O=C(O)C(=O)O,6.85%
9,Oc1ccc(C[C@H]2CNCCN2CCc2cccc(F)c2)cc1,7.34%
10,O=C(NN1C(=O)c2ccccc2NC1c1ccc([N+](=O)[O-])o1)c1ccc(Br)cc1 (centres unmarked),-27.2%
11,Cc1cccc(OCC(O)Cn2c(=N)n(CCN3CCOCC3)c3ccccc32)c1.Cl (centres unmarked),-8.29%
12,CCOC(=O)c1ccc2c(c1)n(CC)c(/C=C/N(C)c1ccccc1)[n+]2CC.[I-],-66.2%
13,Cc1cccn2c(=O)c3cc(C(=O)NC4CCCC4)c(=N)n(CCCN4CCOCC4)c3nc12,-77.5%
14,CC(C)N(CCNC(=O)COc1ccc2oc3c(c2c1)CCCC3)C(C)C,-52.7%
15,O=C(CSc1ccc(Cl)cc1)Nc1nnc(-c2ccco2)o1,-1.41%
16,CC(=O)OC1CC[C@]2(C#N)[C@H]3CC[C@]4(C)[C@H](C5C=CC(=O)O5)CCC4(O)C3CCC2(O)C1 (some centres unmarked),12.9%
17,Cc1ccc(Cn2c(=N)c(C(=O)NC3CCCC3)cc3c(=O)n4ccccc4nc32)cc1,-73.4%
18,CCOC(=O)c1sc(-c2ccccc2)nc1C,9.24%
19,COc1ccc(C(c2sc3nc(C)nn3c2O)N2CCN(Cc3ccccc3)CC2)cc1OC (centres unmarked),3.82%
20,COC(=O)CN1C(=O)Nc2ccc(Br)cc2C1c1ccccc1Cl (centres unmarked),-8.8%
21,CCN1CCN(CCc2nc3cc([N+](=O)[O-])ccc3n2C)CC1,-1.88%
22,COc1ccc(C2OC(=O)CC2C(=O)N2CCN(c3cc(Cl)ccc3C)CC2)cc1OC (centres unmarked),7.68%
23,Cc1ccc(C2=NN=C(NC(=O)CSc3nnc4c5ccccc5n(C)c4n3)SC2)cc1,8.27%

row,Structure (SMILES),"hERG current change (%, negative = inhibition) at 1uM"
1,CC(=O)Nc1ccc(S(=O)(=O)N2CCN(c3cc(C)nc4ccccc34)CC2)cc1,-71.6%
2,O=C(CN1CCC(C(=O)c2ccc(F)cc2)CC1)Nc1ccc(F)cc1,-31.6%
3,CCNS(=O)(=O)c1ccc(CCC(=O)N2CCN(c3cc(Cl)ccc3C)CC2)cc1,12.4%
4,CCOc1cc(S(=O)(=O)NC2CC(C)(C)NC(C)(C)C2)ccc1Cl,11.2%
5,COC(=O)c1ccc(CN2CCC(n3nccc3NC(=O)C3CCCC3)CC2)cc1,-26.7%
6,Cc1cc2nnc(SCc3ccccc3)n2c(N)n1,-5.86%
7,O=c1c2ccccc2nc(-c2ccccc2)n1-c1nccs1,11.6%
8,O=C(O)c1ccc(S(=O)(=O)NCc2ccc3c(c2)OCO3)cc1,11.3%
9,C/C=C1\COC(C(=O)NCc2ccncc2)(C(F)(F)F)C=C1C=C1CCCCC1 (centres unmarked),12.8%
10,Cc1ccc(NC(=O)C(=O)NCCN2CCN(Cc3ccc([N+](=O)[O-])cc3)CC2)cc1,-53.3%
11,CCC(=O)c1ccc(N2CCN(C(=O)COc3ccc(F)cc3)CC2)c(F)c1,-71.3%
12,Cc1ccc(Nc2nc(N)nc(CN3CCN(Cc4ccc5c(c4)OCO5)CC3)n2)c(C)c1,-70.5%
13,Cc1cc(=O)n(C)c(=O)n1CCCCCCOc1ccc([N+](=O)[O-])cc1,-11.1%
14,Cc1cccn2c(=O)c3cc(C(=O)NCc4ccco4)c(=N)n(CCOCCO)c3nc12,-63.3%
15,CN(C)S(=O)(=O)c1cc(NC(=O)CNCCN2CCOCC2)ccc1Cl.O=C(O)C(=O)O,7.62%
16,C=CCn1c(SCC(=O)Nc2cccnc2Cl)nnc1-c1ccc(C(C)(C)C)cc1,9.68%
17,Fc1ccc(NC(=S)N2CCN(C/C=C/c3ccccc3)CC2)c(F)c1,13%
18,CCN(Cc1ccccc1)C(=O)CN1C(=S)NC(C)(C)CC1C (centres unmarked),3.12%
19,COc1ccccc1C(=O)Nc1c(C(=O)N(CCN(C)C)Cc2ccco2)oc2ccccc12,-27.4%
20,Cc1oc(-c2cccc(Cl)c2)nc1CN1CCC(C(=O)NCCCN2CC(C)CC(C)C2)CC1 (centres unmarked),13.9%
21,CCN(CC)C(=O)CN1C(=O)COCC1=O,5.42%
22,O=C(CSc1nc2[nH]c(=O)cc(O)c2s1)Nc1cccc(Br)c1,18.8%
23,COCC1OS(=O)(=O)NC(CC(=O)SC(C)(C)C)C1C (centres unmarked),9.98%

row,Structure (SMILES),"hERG current change (%, negative = inhibition) at 1uM"
1,CCCCNC(=O)Cn1cnc2sc(C(=O)OCC)c(C)c2c1=O,8.3%
2,CCOC(=O)C1CCCN(CCCc2ccccc2)C1 (centres unmarked),-2.62%
3,N#Cc1ccc(OCC(=O)N2CCN(S(=O)(=O)c3ccc(Cl)s3)CC2)cc1,-22.7%
4,CCN(CC)CCCNC(=O)C1CCC(CNS(=O)(=O)c2c(C)cc(C)cc2C)CC1 (centres unmarked),12.6%
5,COc1ccc(CN2CCC(n3nccc3NC(=O)C3CCCC3)CC2)cc1,-47.4%
6,Cn1c(SCC(=O)NC2CCS(=O)(=O)C2)nnc1-c1ccco1 (centres unmarked),10.3%
7,CCOC(=O)C1(CCOc2ccccc2)CCN(Cc2cccc(OCCO)c2)CC1,-84.4%
8,O=C(c1ccco1)N1CCN(c2ccc(Cl)cc2)CC1,-5.03%
9,Cc1cc(-c2nn(-c3ccccc3F)cc2CN2CCN(c3ccncc3)CC2)c(C)s1,-69.3%
10,COC(=O)C1=C(C)Nc2nc3ccccc3n2C1c1ccccc1F (centres unmarked),8.31%
11,CCCCCCn1c(SCCN2CCOCC2)nc2c1c(=O)[nH]c(=O)n2C,-64.1%
12,NC(=O)c1ccccc1NC(=O)CN1CCN(Cc2ccc(Cl)cc2Cl)CC1,-75.8%
13,COc1ccc(-c2cc(-c3ccc(C)cc3)nc(SCc3nnc(-c4ccccc4)o3)c2C#N)cc1OC,8.98%
14,CN=C1c2c(-c3ccccc3)c3cc(OC)ccc3n2CCN1C.Cl,-31.6%
15,Cc1cc(-c2nn(-c3ccccc3F)cc2CN2CCC(O)CC2)c(C)s1,-0.852%
16,CCOC(=O)C1CCN(C(=O)Cn2cc(C(=O)C3CC3)c3ccccc32)CC1,13.4%
17,Cc1ccc(S(=O)(=O)NCc2ccc(C(=O)NCCCN3CCC(Cc4ccccc4)CC3)cc2)cc1,-52.4%
18,COc1ccc(C(=O)C[n+]2cc(-c3ccc(OC)cc3)n3c2CCCC3)cc1.[Br-],11.5%
19,CS(=O)(=O)c1cccc(-c2nnc(NC(=O)C3=COCCO3)o2)c1,0.983%
20,CC1(C)Cc2cccc(OCC(=O)N3CCN(c4ccc(F)cc4)CC3)c2O1,-16.2%
21,CC1CCc2c(sc3c2C2=NS(=O)(=O)CCN2C=N3)C1 (centres unmarked),15%
22,O=c1c2c3c(sc2n(CCN2CCCC2)c(=O)n1Cc1ccco1)CCCCC3,-67%
23,COc1cccc(CCc2nnc(CCC(=O)N3CCN(Cc4ccccn4)CC3)o2)c1,10.2%

row,Structure (SMILES),"hERG current change (%, negative = inhibition) at 1uM"
1,COc1ccc(CCN(C)Cc2ccc(OCc3ccccc3)c(OC)c2)cc1OC,-42.9%
2,CCN1CCN(C(c2ccc(OC)cc2)c2nnnn2Cc2ccc3c(c2)OCO3)CC1.Cl (centres unmarked),-17.4%
3,CN(C)c1ccc(/C=C(/NC(=O)c2ccccc2)C(=O)NCCN2CCOCC2)cc1,16.1%
4,Cc1cc(C)cc(C(=O)N(CCc2ccccc2)C2CC3CCC(C2)N3C)c1.Cl (centres unmarked),-18%
5,Cl.Clc1ccc(CN2C3=NCCCN3c3ccccc32)c(Cl)c1,-28.2%
6,CN1CCN(CCNC(=O)Nc2ccc([N+](=O)[O-])cc2)CC1,10.7%
7,Cc1ccc(-n2cc(CN3CCC(CO)(Cc4cccc(C(F)(F)F)c4)CC3)cn2)cc1,-64.3%
8,COc1cccc(CC2(CO)CCCN(Cc3ccc(CN4CCCCC4)s3)C2)c1 (centres unmarked),0.717%
9,O=C(O)CCCN1C(=O)NC2NC(=O)NC21 (centres unmarked),10.2%
10,COc1ccc(C2c3ccc4ccccc4c3Oc3ncn(CCO)c(=N)c32)cc1 (centres unmarked),-61.7%
11,COc1ccc(C(=O)C2CCCN(Cc3cccn3-c3ccccn3)C2)cc1F (centres unmarked),-87.1%
12,O=C(c1ccc2c(c1)OCO2)C1CCCN(Cc2cn[nH]c2-c2cccc(F)c2)C1 (centres unmarked),-42.7%
13,COc1ccccc1CN1C2CCCC1CC(NC(=O)/C=C/c1ccccc1)C2 (centres unmarked),-43.8%
14,COc1cc(C(=O)N2CCN(C/C=C/c3ccccc3)CC2)cc(OC)c1C,6.9%
15,COc1cccc(OC)c1OCCCCN1CCCCC1.O=C(O)C(=O)O,9.21%
16,O=C(CNCCCO)Nc1cc(C(F)(F)F)cc(NC(=O)CNCCCO)c1Cl,9.02%
17,Cc1sc2nc(NCCO)[nH]c(=O)c2c1C,14.6%
18,Cc1ccccc1CC1CCN(CCCNC(=O)Nc2ccccc2)CC1,-34.1%
19,CCCCON1C(=O)c2cccc3cccc(c23)C1=O,8.5%
20,O=C(c1csc2c1CCCC2)N1CCN(c2ccc(F)cc2)CC1,2.84%
21,CCCn1c(=NC(C)=O)c(C(=O)OCC)cc2c(=O)n3ccccc3nc21,8.09%
22,N#Cc1nc(COc2ccc(Cl)cc2)oc1N1CCCC1,-2.53%
23,O=C(CN1CCN(c2ccccc2)CC1)Nc1ccc(OCc2ccccc2)cc1,13.4%
